From PubChem BioAssay AID1159580 (chemical genetic matrix, 2015)
Values joined by “and” are separate entries in the source; they are usually repeats but may differ in a detail not shown here. Identical values can stand only once. The whole screen tested about 5,500 compounds, of which about 2,000 (36%) were called active. Not shown: some 18% with an inconclusive outcome. Cut-off read from the data, not from the text of the source: active = normalized growth mostly below about 0.91 (no sharp cut-off); inconclusive = no clear call, values can overlap the other calls; inactive = mostly above about 0.92. This is one part of the list.

Test: chemical genetic growth profiling, strain panel (AID 1159580);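 note: tested at 20 µM; growth read once vehicle control cultures reached saturation at 30 °C; 1 = growth at the plate median or of vehicle wells; lower values mean less growth of the strain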
Conditions: S. cerevisiae deletion strains, growth OD

Measured: normalized growth

NC(=O)c1ccc[n+]([C@@H]2O[C@H](COP(=O)([O-])OP(=O)(O)OC[C@H]3O[C@@H](n4cnc5c(N)ncnc54)[C@H](O)[C@@H]3O)[C@@H](O)[C@H]2O)c1
inactive: locus YAL013W, strain DEP1, hits give low values 0.974 | locus YAL021C, strain ccr4, hits give low values 1.05 | locus YAL026C, strain drs2, hits give low values 1.04 | locus YAL030W, strain snc1, hits give low values 1.02 | locus YBL061C, strain skt5, hits give low values 1.03 | locus YBR009C, strain hhf1, hits give low values 1.05 | locus YBR021W, strain FUR4, hits give low values 0.996 | locus YBR023C, strain chs3, hits give low values 1.03 | locus YBR171W, strain sec66, hits give low values 1.06 | locus YBR229C, strain ROT2, hits give low values 0.949 | locus YBR231C, strain swc5, hits give low values 1.03 | locus YBR279W, strain paf1, hits give low values 1.02 | locus YCL011C, strain gbp2, hits give low values 1.04 | locus YCL016C, strain dcc1, hits give low values 1.04 | locus YCL029C, strain bik1, hits give low values 0.99 | locus YCL061C, strain MRC1, hits give low values 1.03 | locus YCL069W, strain vba3, hits give low values 1.03 | locus YCR088W, strain abp1, hits give low values 1.03 | locus YDL005C, strain med2, hits give low values 1.02 | locus YDL035C, strain GPR1, hits give low values 0.986 | locus YDL040C, strain nat1, hits give low values 1.03 | locus YDL074C, strain BRE1, hits give low values 1.03 | locus YDL101C, strain DUN1, hits give low values 0.987 | locus YDL134C, strain PPH21, hits give low values 0.978 | locus YDL185W, strain tfp1, hits give low values 0.994 | locus YDL192W, strain arf1, hits give low values 0.99 | locus YDR001C, strain nth1, hits give low values 1.02 | locus YDR069C, strain doa4, hits give low values 1.02 | locus YDR101C, strain arx1, hits give low values 1.01 | locus YDR137W, strain rgp1, hits give low values 1.07 | locus YDR150W, strain NUM1, hits give low values 0.965 | locus YDR159W, strain sac3, hits give low values 0.949 | locus YDR162C, strain NBP2, hits give low values 0.973 | locus YDR195W, strain ref2 1.08 | locus YDR297W, strain sur2, hits give low values 1.04 | locus YDR318W, strain mcm21, hits give low values 1.02 | locus YDR334W, strain swr1, hits give low values 1.02 | locus YDR335W, strain msn5, hits give low values 1.05 | locus YDR388W, hits give low values 0.99 | locus YDR392W, strain spt3, hits give low values 1.08 | locus YDR502C, strain sam2, hits give low values 0.992 | locus YEL003W, strain gim4, hits give low values 1.02 | locus YEL037C, strain rad23, hits give low values 1.03 | locus YEL061C, strain CIN8 (second series), hits give low values 1.02 | locus YEL061C, strain CIN8, hits give low values 0.981 | locus YER015W, strain faa2, hits give low values 1.04 | locus YER016W, strain bim1, hits give low values 1.04 | locus YER110C, hits give low values 0.973 | locus YER111C, strain swi4, hits give low values 1.03 | locus YER155C, strain BEM2 (second series), hits give low values 1.06 | locus YER155C, strain BEM2, hits give low values 0.99 | locus YER167W, strain BCK2, hits give low values 0.987 | locus YFR010W, strain ubp6, hits give low values 1.05 | locus YGL078C, strain dbp3, hits give low values 0.998 | locus YGL086W, strain mad1, hits give low values 0.992 | locus YGL167C, strain pmr1, hits give low values 1.04 | locus YGL173C, strain kem1, hits give low values 1.04 | locus YGL227W, strain vid30, hits give low values 1.03 | locus YGL240W, strain doc1, hits give low values 1.02 | locus YGL248W, strain PDE1, hits give low values 0.977 | locus YGL253W, strain hxk2, hits give low values 1.04 | locus YGR078C, strain PAC10, hits give low values 1.02 | locus YGR135W, strain pre9, hits give low values 1 | locus YGR229C, strain SMI1, hits give low values 1.02 | locus YGR252W, strain gcn5, hits give low values 0.913 | locus YHR013C, strain ard1, hits give low values 1.08 | locus YHR027C, strain rpn1, hits give low values 1.03 | locus YHR030C, strain SLT2, hits give low values 0.981 and 0.987 | locus YHR079C, strain IRE1 (second series), hits give low values 1 | locus YHR079C, strain IRE1, hits give low values 0.962 | locus YHR094C, strain hxt1, hits give low values 0.993 | locus YHR129C, strain ARP1, hits give low values 0.996 | locus YHR142W, strain chs7, hits give low values 1.09 | locus YHR200W, strain rpn10, hits give low values 0.994 | locus YIL066C, strain RNR3, hits give low values 0.982 | locus YIL073C, strain SPO22, hits give low values 0.985 | locus YIL125W, strain kgd1, hits give low values 0.986 | locus YIR030C, strain dcg1, hits give low values 0.988 | locus YJL092W, strain hpr5, hits give low values 1.02 | locus YJL095W, strain BCK1 (second series), hits give low values 1.02 | locus YJL095W, strain BCK1, hits give low values 1.03 and 0.983 | locus YJL115W, strain asf1, hits give low values 1.03 | locus YJL129C, strain trk1, hits give low values 1.06 | locus YJL134W, strain LCB3, hits give low values 0.977 | locus YJL154C, strain vps35, hits give low values 1.02 | locus YJL164C, strain tpk1, hits give low values 1.05 | locus YJL166W, strain qcr8, hits give low values 1.03 | locus YJL168C, strain set2, hits give low values 0.995 | locus YJL187C, strain SWE1 (second series), hits give low values 0.987 | locus YJR043C, strain POL32, hits give low values 1.02 | locus YJR066W, strain TOR1, hits give low values 0.943
